From the supplement of paper PMC9492666
Where a name gives a salt, the structure may show the parent alone.

test system: MDA-MB-231; experiment: relative cell viability, compound + erastin, vs DMSO (fraction of DMSO control); higher = less growth inhibition; conditions: 72 h
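Note: viability read by CCK-8 kit in 96-well plates, part of a combination screen pairing lipid-metabolism-targeting compounds with erastin.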

SMILES | relative cell viability
CCCCCCCCCCCCC/C=C/[C@@H](O)[C@@H](N)CO + CCOc1ccccc1-n1c(C(C)N2CCN(C(=O)COc3ccc(Cl)cc3)CC2)nc2ccccc2c1=O [erastin] | 0.363
COc1ccc(C(=O)/C=C/c2ccccc2)cc1 [4'-Methoxychalcone] + CCOc1ccccc1-n1c(C(C)N2CCN(C(=O)COc3ccc(Cl)cc3)CC2)nc2ccccc2c1=O [erastin] | 0.54
CC(C)OC(=O)C(C)(C)Oc1ccc(C(=O)c2ccc(Cl)cc2)cc1 [Fenofibrate] + CCOc1ccccc1-n1c(C(C)N2CCN(C(=O)COc3ccc(Cl)cc3)CC2)nc2ccccc2c1=O [erastin] | 0.646
CCN(CC)CCN(Cc1ccc(-c2ccc(C(F)(F)F)cc2)cc1)C(=O)Cn1c(SCc2ccc(F)cc2)nc(=O)c2c1CCC2 [Darapladib] + CCOc1ccccc1-n1c(C(C)N2CCN(C(=O)COc3ccc(Cl)cc3)CC2)nc2ccccc2c1=O [erastin] | 0.296
CC(C)=CCC[C@](C)(O)[C@H]1CC[C@]2(C)[C@@H]1[C@H](O)C[C@@H]1[C@@]3(C)CC[C@H](O)C(C)(C)[C@@H]3[C@@H](O)C[C@]12C [(20S)-Protopanaxatriol] + CCOc1ccccc1-n1c(C(C)N2CCN(C(=O)COc3ccc(Cl)cc3)CC2)nc2ccccc2c1=O [erastin] | 0.397
CCCCCCCCCCOc1ccc(C(=O)Nc2cc(C(=O)NCCCC)ccc2SC)cc1 + CCOc1ccccc1-n1c(C(C)N2CCN(C(=O)COc3ccc(Cl)cc3)CC2)nc2ccccc2c1=O [erastin] | 0.845
O=C(O)CN(CC(=O)O)c1ccccc1OCCOc1ccccc1N(CC(=O)O)CC(=O)O + CCOc1ccccc1-n1c(C(C)N2CCN(C(=O)COc3ccc(Cl)cc3)CC2)nc2ccccc2c1=O [erastin] | 0.765
CCCc1cc(-c2nc(-c3ccc(C)cc3)cs2)ccn1 [Fatostatin] + CCOc1ccccc1-n1c(C(C)N2CCN(C(=O)COc3ccc(Cl)cc3)CC2)nc2ccccc2c1=O [erastin] | 0.595
Cc1cc(N2C[C@@H](C)N[C@@H](C)C2)ncc1-c1ccc(-c2nc3c(ccn3C)c(=O)[nH]2)cc1 + CCOc1ccccc1-n1c(C(C)N2CCN(C(=O)COc3ccc(Cl)cc3)CC2)nc2ccccc2c1=O [erastin] | 0.551
CCOC(=O)C(C)(C)Oc1ccc(Cl)cc1 [Clofibrate] + CCOc1ccccc1-n1c(C(C)N2CCN(C(=O)COc3ccc(Cl)cc3)CC2)nc2ccccc2c1=O [erastin] | 0.653
COc1ccc(C2(CNC(=O)c3ccc(NC(=O)c4ccco4)cc3)CCOCC2)cc1 + CCOc1ccccc1-n1c(C(C)N2CCN(C(=O)COc3ccc(Cl)cc3)CC2)nc2ccccc2c1=O [erastin] | 0.728
C[C@@H]1OCC2(CCN(c3cnc(Sc4ccnc(N)c4Cl)c(N)n3)CC2)[C@@H]1N + CCOc1ccccc1-n1c(C(C)N2CCN(C(=O)COc3ccc(Cl)cc3)CC2)nc2ccccc2c1=O [erastin] | 0.732
CCOC(=O)N1c2ccc(C(F)(F)F)cc2[C@@H](N(Cc2cc(C(F)(F)F)cc(C(F)(F)F)c2)C(=O)OC)C[C@H]1CC [Torcetrapib] + CCOc1ccccc1-n1c(C(C)N2CCN(C(=O)COc3ccc(Cl)cc3)CC2)nc2ccccc2c1=O [erastin] | 0.823
C=C(C)[C@@H]1CC[C@]2(CO)CC[C@]3(C)[C@H](CC[C@@H]4[C@@]5(C)CC[C@H](O)C(C)(C)[C@@H]5CC[C@]43C)[C@@H]12 [Betulin] + CCOc1ccccc1-n1c(C(C)N2CCN(C(=O)COc3ccc(Cl)cc3)CC2)nc2ccccc2c1=O [erastin] | 0.32
CC(C)(C)NC(=O)[C@H]1CC[C@H]2[C@@H]3CC[C@H]4NC(=O)C=C[C@]4(C)[C@H]3CC[C@]12C [Finasteride] + CCOc1ccccc1-n1c(C(C)N2CCN(C(=O)COc3ccc(Cl)cc3)CC2)nc2ccccc2c1=O [erastin] | 0.646
CC(C)(Oc1ccc(C(=O)c2ccc(Cl)cc2)cc1)C(=O)O [Fenofibric acid] + CCOc1ccccc1-n1c(C(C)N2CCN(C(=O)COc3ccc(Cl)cc3)CC2)nc2ccccc2c1=O [erastin] | 0.915
CC(C)n1c(/C=C/C(O)CC(O)CC(=O)O)c(-c2ccc(F)cc2)c2ccccc21 (centres undefined) [Fluvastatin sodium salt] + CCOc1ccccc1-n1c(C(C)N2CCN(C(=O)COc3ccc(Cl)cc3)CC2)nc2ccccc2c1=O [erastin] | 0.869
CC(=O)O[C@H](CC=C(C)C)C1=CC(=O)c2c(O)ccc(O)c2C1=O [Acetyl shikonin] + CCOc1ccccc1-n1c(C(C)N2CCN(C(=O)COc3ccc(Cl)cc3)CC2)nc2ccccc2c1=O [erastin] | 0.877
O=C(Nc1ccc(C(O)(C(F)(F)F)C(F)(F)F)cc1)c1ccc(C(F)(F)F)cc1 + CCOc1ccccc1-n1c(C(C)N2CCN(C(=O)COc3ccc(Cl)cc3)CC2)nc2ccccc2c1=O [erastin] | 0.693
